# According to PubChem BioAssay (NCATS):
# “And” between values parts separate entries of the source, which are not always exact repeats. Identical values can stand only once. A number with no mark means an inactive call. Inconclusive results are not listed. The source made the active and inactive calls. Unless noted, the call rests on the fitted dose curve; in most records, active means well fitted curve in either direction with a large enough effect (not every such curve was filed as active); inconclusive means small, poorly fitted or top-dose-only effect, or another doubt; inactive means flat fitted curve, though single readings scatter.
# Columns and labels:
# [1] = Stat Signaling Pathway (AID 446); details: ME-180 (cervical carcinoma) SIE beta-lactamase reporter, IL-6 stimulated, 5 h;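 further: ME-180 cervical cancer cells given 40 pM IL-6 alongside compound; SIE-controlled beta-lactamase reporter measured as 460/530 nm FRET emission ratio; on the % scale 0 is the no-effect control and ±100 the full control effect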
# Procedure, shortened: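 IL-6/STAT signaling read in ME-180 cells via an SIE beta-lactamase reporter. Stimulus was 40 pM IL-6 (its AC50) for 5 hrs, so both activation and inhibition register.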
# [2] = target: Glucocorticoid receptor (Homo sapiens) (UniProt P04150); assay: GR-GFP Redistribution (AID 450;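 active means compounds whose dose series gives a full or clear partial fitted curve of increased nuclear translocation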; further: potency means the concentration at half of the fitted maximal effect); details: U2OS GR-GFP nuclear translocation, laser cytometry, 2 h
# Glucocorticoid receptor (Homo sapiens), sequence (P04150 whole entry, looked up, the tested form may be a part): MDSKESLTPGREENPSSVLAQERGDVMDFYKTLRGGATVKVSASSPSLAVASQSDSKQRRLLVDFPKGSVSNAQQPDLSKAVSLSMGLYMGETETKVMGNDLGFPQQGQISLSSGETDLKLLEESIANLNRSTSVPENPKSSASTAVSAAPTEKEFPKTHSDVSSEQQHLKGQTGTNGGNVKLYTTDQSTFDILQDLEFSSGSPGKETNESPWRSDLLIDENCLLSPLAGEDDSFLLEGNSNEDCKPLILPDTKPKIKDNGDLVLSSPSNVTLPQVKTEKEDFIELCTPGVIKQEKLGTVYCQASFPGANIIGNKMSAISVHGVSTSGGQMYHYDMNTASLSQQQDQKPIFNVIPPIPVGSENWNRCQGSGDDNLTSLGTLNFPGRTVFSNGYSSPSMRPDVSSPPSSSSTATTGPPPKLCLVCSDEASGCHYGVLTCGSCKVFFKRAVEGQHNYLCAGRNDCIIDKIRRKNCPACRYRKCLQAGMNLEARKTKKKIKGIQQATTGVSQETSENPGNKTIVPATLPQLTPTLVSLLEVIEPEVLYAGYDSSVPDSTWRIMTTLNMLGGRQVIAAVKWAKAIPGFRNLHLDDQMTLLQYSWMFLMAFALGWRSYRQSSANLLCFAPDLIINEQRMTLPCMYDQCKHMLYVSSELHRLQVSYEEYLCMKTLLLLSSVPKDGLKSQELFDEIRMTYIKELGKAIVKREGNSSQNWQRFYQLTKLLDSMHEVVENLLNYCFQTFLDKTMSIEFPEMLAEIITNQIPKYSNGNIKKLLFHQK
# [3] = target: Glucocorticoid receptor (Homo sapiens) (UniProt P04150); assay: GR-EFC Redistribution (AID 451; calls by dose curve; further: potency means the concentration at half of the fitted maximal effect); details: CHO-K1 GR-EFC translocation, beta-gal luminescence, 2 h
# Procedure, shortened: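 CHO-K1 cells expressing nuclear EA and GR-ED fragments of b-gal; compounds titrated up to 46 uM final, 2 h at 37 C. GR nuclear translocation read as complemented b-gal luminescence after 1 h RT detection.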
# [4] = target: Mitogen-activated protein kinase 10 (Mus musculus) (UniProt Q61831); assay: JNK3 AlphaScreen Assay (AID 530); details: JNK3 lysate, c-Jun phosphorylation; series mostly up to 57.1 µM;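 further: kinase came from lysate of stimulated human HepG2 cells; signal reports phosphorylation of biotinylated GST-cJun 1-79 at Ser73 with 10 µM ATP; on the % scale 0 is the no-effect control and ±100 the full control effect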
# Procedure, shortened: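 qHTS format: compounds tested as titrations against IL-1beta/TNF-alpha-activated HepG2 lysate JNK3 with biotin-GST-cJun substrate and 10 uM ATP at room temperature. Loss of anti-phospho-cJun AlphaScreen signal indicates inhibition.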
# [5] = at 38 µM (top of the series) unless noted
Compound,"activity, negative = inhibition [1, 5]",Potency [2],Potency [3],outcome [4],"activity, negative = inhibition ([1]; at 17.2 µM (top of the series))","activity, negative = inhibition ([1]; at 38 µM (top of the series))"
C=CCn1c(=O)c2c(nc(-c3ccc(S(=O)(=O)O)cc3)n2C)n(C)c1=O,20.8%,> 46 µM,–,–,–,–
C[C@H](NC(=O)/C(C#N)=C/c1ccc(O)c(O)c1)c1ccccc1,-15.4%,> 46 µM,–,–,–,–
NC(N)=[N+]1CCc2ccccc2C1,19.1%,> 46 µM,> 46 µM,–,–,–
O=C1Cc2c([nH]c3ccc(Br)cc23)-c2ccccc2N1,-29.2% (active),> 46 µM,> 46 µM,inactive,–,–
COc1ccccc1N1CCN(CCCCNC(=O)c2ccc3ccccc3c2)CC1,–,> 46 µM and > 20.6 µM,> 46 µM and > 20.6 µM,inactive,5.11%,-1.2%
NOCC(=O)O,4.25%,> 46 µM,> 46 µM,–,–,–
CCCOC(=O)c1c(-c2ccccc2)nc(CC)c(C(=O)SCC)c1CCC,-19.4%,> 46 µM,> 46 µM,–,–,–
O=c1ccc2c(OCCCCc3ccccc3)c3ccoc3cc2o1,3.59%,> 46 µM,> 46 µM,–,–,–
O=C(O)c1ccccc1Nc1ccccc1,-15.6%,> 46 µM,–,–,–,–
CC1CNCCN1S(=O)(=O)c1cccc2cnccc12 (configuration not stated),-1.62% [at 17.2 µM],> 20.6 µM,–,–,–,–
COc1ccc(C(=O)NCc2cccnc2)cc1C(=O)NCc1cccnc1,–,> 46 µM and > 20.6 µM,> 46 µM and > 20.6 µM,inactive,2.24%,-27.6%
CNc1cc(NS(=O)(=O)c2ccc(N)cc2)nc(NC)n1,13.2%,> 46 µM,> 46 µM,–,–,–
CN(C)CCC(c1ccc(Br)cc1)c1ccccn1 (configuration not stated),1.22% [at 17.2 µM],–,–,–,–,–
CCCCCCCC/C=C\CCCCCCCC(=O)NCCc1ccc(O)c(O)c1,0.267%,> 46 µM,> 46 µM,–,–,–
O=C(O)/C=C/c1ccc(O)c(O)c1,-8.31% [at 17.2 µM],> 20.6 µM,–,–,–,–
O=c1[nH]c2cc(Cl)ccc2c(O)c1-c1ccc(Oc2ccccc2)cc1,-10.1%,> 46 µM,> 46 µM,–,–,–
N#Cc1cc2nc(O)c(O)nc2cc1[N+](=O)[O-],-26.5%,> 46 µM,> 46 µM,inactive,–,–
NCCCCN,-10.8%,> 46 µM,–,–,–,–
CC(C)NC[C@H](O)COc1ccc(CC(N)=O)cc1,–,–,–,inactive,2.19% and -5.69%,0.94% and 14.3%
c1ccc(CN2CCC3(CCCc4ccccc43)CC2)cc1,-10.2%,> 46 µM,> 46 µM,inactive,–,–
CCN1C(=O)C=CC1=O,-6.29%,> 46 µM,> 46 µM,–,–,–
N[C@@H](Cc1ccc(O)c(I)c1)C(=O)O,5.15% [at 17.2 µM],> 20.6 µM,–,–,–,–
N#C/C(=C\c1ccc(O)c(O)c1)C(=O)NCCCNC(=O)/C(C#N)=C/c1ccc(O)c(O)c1,-7.91%,> 46 µM,> 46 µM,–,–,–
CC[N+](CC)(CC)CC(=O)Nc1c(C)cccc1C,-19.8%,> 46 µM,> 46 µM,inactive,–,–
O=c1oc(Cl)c(Cl)c2ccccc12,22.3% (active),> 46 µM,> 46 µM,inactive,–,–
C#CCn1c(=O)c2c(ncn2C)n(C)c1=O,16.8%,> 46 µM,> 46 µM,inactive,–,–
C=CC[C@H](N)C(=O)O,7.83%,> 46 µM,> 46 µM,inactive,–,–
Nc1nc2ccc(Cl)cc2c2nc(-c3ccco3)nn12,3.22%,> 46 µM,> 46 µM,inactive,–,–
